Screens deposited in PubChem by National Center for Advancing Translational Sciences (NCATS).
RORg inh: ROR gamma (mouse) transcription inhibition. P51450. Drosophila S2 Gal4-RORgamma UAS-luciferase reporter, 20 h. Potency, µM (top dose mostly 53.6 µM), inactives show top-dose activity change, negative = inhibition, most hits filed as inhibitors. hit rate 5.4% among 310,000. AID 2551; further: potency means the concentration at half of the fitted maximal effect; nearly all actives have a fitted effect of over 60% in size
Target sequence (P51450 whole entry, looked up, the tested form may be a part): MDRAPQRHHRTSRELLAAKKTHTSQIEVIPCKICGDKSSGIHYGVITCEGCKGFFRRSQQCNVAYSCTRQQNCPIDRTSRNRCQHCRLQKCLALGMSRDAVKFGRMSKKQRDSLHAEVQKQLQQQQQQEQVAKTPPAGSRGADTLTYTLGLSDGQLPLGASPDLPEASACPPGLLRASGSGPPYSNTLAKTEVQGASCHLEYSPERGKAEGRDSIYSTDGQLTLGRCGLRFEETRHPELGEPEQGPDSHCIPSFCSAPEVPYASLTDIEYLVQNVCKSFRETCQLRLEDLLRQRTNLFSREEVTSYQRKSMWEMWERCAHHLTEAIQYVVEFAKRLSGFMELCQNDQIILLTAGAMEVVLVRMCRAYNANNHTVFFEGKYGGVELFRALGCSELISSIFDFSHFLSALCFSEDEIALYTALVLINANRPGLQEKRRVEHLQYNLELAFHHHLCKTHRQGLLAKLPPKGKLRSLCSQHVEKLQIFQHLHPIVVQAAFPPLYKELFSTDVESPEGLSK
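Schneider cells (Drosophila), stable Gal4 DBD–ROR gamma + UAS-luc; 1 hr cmpd preincubation; Cu2+ induction 700 uM final; 20 hr ambient; luminescence.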
TDP1 cell CPT: growth inhibition of DT40 Tdp1-/-;hTDP1 cells with camptothecin (screen for TDP1 inhibitors). chicken DT40 Tdp1-/-;hTDP1 cells + 20 nM CPT, ATP luminescence, 48 h. Potency, µM (doses to about 46.2 µM), for inactives: top-dose activity change, negative = growth inhibition, actives largely listed as inhibitors. hit rate 12% among 420,000. AID 686979; further: potency means the concentration at half of the fitted maximal effect; nearly all actives have a fitted effect of over 55% in size
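Chicken DT40 Tdp1-/- cells stably complemented with human TDP1 were seeded at 400 cells/well in medium containing 20 nM camptothecin, exposed to pin-transferred compounds, and grown at 37 °C for at least 48 hr. Viability was read as ATP luminescence.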
VP16 counter: Gal4-VP16 reporter inhibition counter-screen; Drosophila S2 Gal4-VP16 UAS-luciferase, luminescence, 20 h; Potency, µM (titrated, usually from 53.6 µM), inactives show at the highest dose activity, negative = inhibition, usual class: inhibitors; hit rate 3.5% among 310,000; AID 2546;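 further: Gal4-VP16 expression switched on by copper sulfate through the metallothionein promoter; potency means the concentration at half of the fitted maximal effect; nearly all actives have a fitted effect of over 50% in size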
DT40 TDP1 no CPT: qHTS for Inhibitors of human tyrosyl-DNA phosphodiesterase 1 (TDP1): qHTS in cells in absence of CPT; DT40 Tdp1-/- hTDP1 cells, no CPT, ATP luminescence, 48 h; Potency, µM (series often up to 46.2 µM), inactives show at the highest dose activity change, negative = growth inhibition, most hits filed as inhibitors; hit rate 15% among 420,000; further: potency means the concentration at half of the fitted maximal effect; nearly all actives have a fitted effect of over 55% in size
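Seeded 400 DT40-hTDP1 cells/well (vehicle DMSO, no 20 nM CPT); pinned compounds; ≥48 hr at 37 °C; CellTiter-Glo luminescence as viability measure.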
IL-1B inflam inh: blocks inflammasome-driven IL-1 beta release | hit rate 4.7% among 360,000 | activity change, % at 57.5 µM | THP-1 LPS/ATP IL-1B secretion, AlphaLISA, 16 h; stronger effect = lower value | AID 743279; in the data active means activity change below about -50%; inconclusive means mostly about -30% to -49%
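Secreted IL-1B measured by AlphaLISA bead assay after 16 h compound exposure of THP-1 cells; compounds (final up to 57.5 uM) added 1 h before LPS (250 ng/mL) and ATP (1.25 mM) stimulation; lower signal means less secretion.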
ELG1 repair inh: blocks ELG1-dependent DNA repair in HEK293T cells; HEK293T ELG1-luciferase reporter, luminescence, 16 h; DNA damage induced by 5-fluorouridine; hit rate 2.3% among 330,000; Potency, µM (series often up to 46.1 µM), for the others: top-dose activity change, negative = inhibition, actives largely listed as inhibitors; further: potency means the concentration at half of the fitted maximal effect; nearly all actives have a fitted effect of over 55% in size
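Luminescence from the luciferase reporter, measured 30 min after ONE-Glo reagent at room temperature, was the read-out. Beforehand, 2,000 cells per well were exposed for 16 hr at 37 °C to 5-fluorouridine together with compound or vehicle.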
Numbers without * were called inactive; ? = inconclusive; · = not tested or not shown; [ ] = remark or other dose. Most compounds without a hit are left out; they make up all but 21% or so of the library. Unless noted, the call rests on the fitted dose curve; in most records, active means well fitted curve in the direction sought with a large enough effect; inconclusive means small, poorly fitted or top-dose-only effect, or another doubt; inactive means no such curve, though single readings can be large; an effect the other way counts as inactive or inconclusive. On the % scale 0 is the no-effect control and ±100 the full control effect.

SMILES	RORg inh	TDP1 cell CPT	VP16 counter	DT40 TDP1 no CPT	IL-1B inflam inh	ELG1 repair inh
COc1cccc(C(=O)NC2CCN(CC(=O)Nc3c(C)cc(C)cc3C)CC2)c1	?	·	13µM*	·	·	?
Cc1cccc(NC(=S)N(Cc2cccs2)Cc2cc3cc(C)ccc3[nH]c2=O)c1	-7%	18µM*	-2%	21µM*	11	?
COc1cc(S(=O)(=O)NCCc2c(C)[nH]c3ccccc23)c(C)cc1C	·	18µM*	·	18µM*	·	·
COc1ccc(-n2c(C)cc(C3=NNC(=NC4CC4)SC3)c2C)cc1	-20%	?	?	23µM*	?	?
Cc1ccc(OCc2cc(C(=O)N3CCC(C(O)C(C)C)CC3)no2)cc1C (stereo unspecified)	?	?	-19%	?	-17	?
COc1cc2c(cc1OC)C1O[C@](c3ccsc3)(C2)Oc2cc(-c3ccccc3)oc(=O)c21	11%[10 µM]	·	1%[10 µM]	·	·	·
Cc1cc(C=O)c(C)n1-c1sc2c(c1C(=O)O)CCCC2	3%	-2%	4%	-24%	7	-6%
COc1cccc(C(=O)Nc2nnc(C(C)C)s2)c1	8.9µM*	-2%	?	-20%	-10	?
Cc1ccc(C)c(S(=O)(=O)c2cn(C)c3cc(F)c(F)cc3c2=O)c1	·	-18%	·	-16%	·	·
O=C(Nc1ccc(Cl)cc1)N[C@@H]1CC[C@H](CCNS(=O)(=O)c2ccccc2F)O[C@@H]1CO	·	?	·	?	2	·
CCCNC(=O)C1(C)CCN(C(=O)c2sccc2C)C1 (stereo unspecified)	·	1%	·	2%	2	·
CC(C)Cn1c(N)c(C(=O)COC(=O)c2cc(C3CC3)nc3ccccc23)c(=O)n(C)c1=O	?	?	?	21µM*	-4	23µM*
NC1=NC(=Nc2cccc(S(N)(=O)=O)c2)c2ccccc21	-19%	-18%	0%	-15%	?	17%
Cc1ccc(Cc2c(-c3ccccc3)nc3c(C)cc(Br)cn23)cc1	·	?	·	10µM*	28	·
Cc1ccc(/C=N/NC(=O)c2csc3c2CCCC3)cc1	?	1.3µM*	-12%	1.3µM*	1	?
Cc1cccc(NC(=O)c2cccc(NC(=O)c3ccccc3)c2)n1	5%	4.1µM*	-2%	?	-4	-7%
CCc1ccc(NC(=O)C(=O)NCC(O)c2ccccc2)cc1 (stereo unspecified)	5%	-6%	11%	-4%	-10	5%
CCCCn1c(=O)n(C)c(=O)c2c(C(F)(F)F)cc(-c3ccncc3)nc21	-18%	18µM*	2%	11µM*	26	15µM*
Cc1ccccc1COc1ccc(-c2nnn(CC(=O)O)n2)cc1	-3%	10%	-3%	-6%	-2	14%
CCC(C)c1ccc(-c2cc(C(=O)OCC(=O)Nc3cc(C)on3)c3ccccc3n2)cc1 (stereo unspecified)	-2%	?	-17%	16µM*	12	?
CCCCNC(=O)C1(C)CCCCN1C(=O)c1oc2ccccc2c1C (stereo unspecified)	·	15µM*	·	10µM*	21	·
CN(C)c1ccc(/C=N/NC(=O)C(=O)/C=C2\NC3(CCCC3)Cc3ccccc32)cc1	44%	26µM*	-11%	21µM*	-14	12µM*
Cc1cccc(N(C(=O)CCC(=O)Nc2cc(C)on2)C(C(=O)NC2CCCC2)c2ccc(C)o2)c1 (stereo unspecified)	31%	?	-6%	-18%	-1	?
CCCCOc1ncnc2c1[nH]c1ccccc12	?	10µM*	10µM*	7.3µM*	1	?
COc1ccccc1C1CN(CC(=O)NCC2OCCc3ccccc32)Cc2ccccc2O1 (stereo unspecified)	·	3%[9.04 µM]	·	-15%	·	·
SMILES	RORg inh	TDP1 cell CPT	VP16 counter	DT40 TDP1 no CPT	IL-1B inflam inh	ELG1 repair inh
CCc1nnc(NC(=O)CCS(=O)(=O)c2ccccc2)s1	-12%	26µM*	7%	?	4	?
O=C(CCNS(=O)(=O)c1ccc2c(c1)CCN2C(=O)C1CC1)N1CCN(c2cccc(C(F)(F)F)c2)CC1	·	2.1µM*	·	1.6µM*	·	·
Cc1cc(C)nc(N/N=C/C2=C(O)CC(c3ccc(F)cc3)CC2=O)n1 (stereo unspecified)	?	23µM*	-17%	9.2µM*	252	10%
COc1ccc(-c2noc(-c3ccc(N4CCC(C)CC4)c([N+](=O)[O-])c3)n2)cc1OC	·	-20%	·	-15%	·	·
CCCCSc1nc(C)cc(SCC(=O)N/N=C/c2cccc(OC)c2O)n1	0.28µM*	1.5µM*	1µM*	1.3µM*	136	-1%
CCOC(=O)c1cccc(NC(=O)c2cc(S(=O)(=O)N3CCCC3)cn2C)c1	·	-7%	·	?	·	·
CCOc1ccc(CCNC(=O)c2cccs2)cc1OCC	·	-5%	·	?	0	-22%
O=C(O)C1C2C=CC(C2)C1C(=O)NCc1ccc(Cl)cc1Cl (stereo unspecified)	8%	-8%	6%	-18%	-2	-13%
COc1ccc(CN2COc3ccc4c(-c5ccccc5)cc(=O)oc4c3C2)cc1	·	?	·	16µM*	·	·
FC(F)(F)c1cccc(CNC2c3ccccc3-c3ccccc32)c1	14%	-20%	3%	-28%	12	?
COc1cccc(-c2cc(C(F)(F)F)nc(-n3cc(Cl)cn3)n2)c1	-9%	?	0%	16µM*	·	?
CN(C)c1ccc(/C=C/C(=O)c2cccc(Br)c2)cc1	23%	15µM*	1%	21µM*	?	15%
CC(C)[C@H](NC(=O)OCc1ccccc1)C(=O)OCC(=O)N1CCCCC1	·	4%	·	?	12	·
Cc1cccc(N2CCN(C(=O)c3ccc(CS(=O)Cc4cccc(Cl)c4)o3)CC2)c1C (stereo unspecified)	0%	?	5%	?	-4	?
